From the supplement of paper PMC10849652 come the findings set out here.

Of roughly 7,900 targets only a part is listed; those with a hit were picked by preference. About 0.6% of all pairs of compound and target were hits.

Sequence of UniProt P31943 (P31943 whole entry, looked up): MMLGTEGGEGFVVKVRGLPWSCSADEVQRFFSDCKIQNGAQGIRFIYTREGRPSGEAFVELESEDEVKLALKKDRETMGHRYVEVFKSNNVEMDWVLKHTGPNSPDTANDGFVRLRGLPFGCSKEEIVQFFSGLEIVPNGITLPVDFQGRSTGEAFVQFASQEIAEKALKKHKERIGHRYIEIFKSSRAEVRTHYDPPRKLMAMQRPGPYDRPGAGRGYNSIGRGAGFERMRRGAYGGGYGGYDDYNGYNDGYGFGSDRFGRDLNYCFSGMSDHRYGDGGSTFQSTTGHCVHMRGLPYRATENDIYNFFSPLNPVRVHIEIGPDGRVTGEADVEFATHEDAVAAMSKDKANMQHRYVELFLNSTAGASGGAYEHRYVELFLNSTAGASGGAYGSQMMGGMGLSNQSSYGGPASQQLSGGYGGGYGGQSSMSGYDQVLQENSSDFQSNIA
Sequence of UniProt P36969 (P36969 whole entry, looked up): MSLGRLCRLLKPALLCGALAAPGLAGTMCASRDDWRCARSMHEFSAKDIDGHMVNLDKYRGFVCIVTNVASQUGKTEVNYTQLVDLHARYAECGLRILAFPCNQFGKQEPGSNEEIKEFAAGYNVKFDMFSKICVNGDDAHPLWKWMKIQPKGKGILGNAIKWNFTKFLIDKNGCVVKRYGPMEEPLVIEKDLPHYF
Sequence of UniProt Q53GQ0 (Q53GQ0 whole entry, looked up): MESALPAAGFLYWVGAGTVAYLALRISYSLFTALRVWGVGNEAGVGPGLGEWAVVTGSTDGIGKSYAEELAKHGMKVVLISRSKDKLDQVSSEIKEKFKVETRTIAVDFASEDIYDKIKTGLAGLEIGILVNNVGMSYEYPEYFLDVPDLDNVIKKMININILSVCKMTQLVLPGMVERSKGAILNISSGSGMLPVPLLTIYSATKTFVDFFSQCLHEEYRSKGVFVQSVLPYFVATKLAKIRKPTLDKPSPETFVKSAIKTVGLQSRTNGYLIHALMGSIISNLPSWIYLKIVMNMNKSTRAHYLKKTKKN
Sequence of UniProt Q9H4A6 (Q9H4A6 whole entry, looked up): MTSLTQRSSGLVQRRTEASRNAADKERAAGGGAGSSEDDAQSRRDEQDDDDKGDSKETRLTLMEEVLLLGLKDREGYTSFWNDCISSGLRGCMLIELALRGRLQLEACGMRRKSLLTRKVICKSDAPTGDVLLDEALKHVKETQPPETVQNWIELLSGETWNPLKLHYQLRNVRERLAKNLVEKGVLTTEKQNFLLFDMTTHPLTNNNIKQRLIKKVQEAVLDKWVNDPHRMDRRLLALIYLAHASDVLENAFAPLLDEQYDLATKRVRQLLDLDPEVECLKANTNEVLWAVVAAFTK
Sequence of UniProt Q00403 (Q00403 whole entry, looked up): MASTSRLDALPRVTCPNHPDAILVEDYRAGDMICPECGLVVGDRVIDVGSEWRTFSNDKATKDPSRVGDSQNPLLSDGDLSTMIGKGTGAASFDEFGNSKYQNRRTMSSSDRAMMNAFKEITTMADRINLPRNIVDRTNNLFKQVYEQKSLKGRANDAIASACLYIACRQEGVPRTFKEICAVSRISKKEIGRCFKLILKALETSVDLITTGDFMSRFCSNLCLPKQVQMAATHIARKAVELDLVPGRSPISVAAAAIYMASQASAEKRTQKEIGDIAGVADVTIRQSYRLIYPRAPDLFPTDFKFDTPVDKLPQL
Sequence of UniProt Q8TEQ6 (Q8TEQ6 whole entry, looked up): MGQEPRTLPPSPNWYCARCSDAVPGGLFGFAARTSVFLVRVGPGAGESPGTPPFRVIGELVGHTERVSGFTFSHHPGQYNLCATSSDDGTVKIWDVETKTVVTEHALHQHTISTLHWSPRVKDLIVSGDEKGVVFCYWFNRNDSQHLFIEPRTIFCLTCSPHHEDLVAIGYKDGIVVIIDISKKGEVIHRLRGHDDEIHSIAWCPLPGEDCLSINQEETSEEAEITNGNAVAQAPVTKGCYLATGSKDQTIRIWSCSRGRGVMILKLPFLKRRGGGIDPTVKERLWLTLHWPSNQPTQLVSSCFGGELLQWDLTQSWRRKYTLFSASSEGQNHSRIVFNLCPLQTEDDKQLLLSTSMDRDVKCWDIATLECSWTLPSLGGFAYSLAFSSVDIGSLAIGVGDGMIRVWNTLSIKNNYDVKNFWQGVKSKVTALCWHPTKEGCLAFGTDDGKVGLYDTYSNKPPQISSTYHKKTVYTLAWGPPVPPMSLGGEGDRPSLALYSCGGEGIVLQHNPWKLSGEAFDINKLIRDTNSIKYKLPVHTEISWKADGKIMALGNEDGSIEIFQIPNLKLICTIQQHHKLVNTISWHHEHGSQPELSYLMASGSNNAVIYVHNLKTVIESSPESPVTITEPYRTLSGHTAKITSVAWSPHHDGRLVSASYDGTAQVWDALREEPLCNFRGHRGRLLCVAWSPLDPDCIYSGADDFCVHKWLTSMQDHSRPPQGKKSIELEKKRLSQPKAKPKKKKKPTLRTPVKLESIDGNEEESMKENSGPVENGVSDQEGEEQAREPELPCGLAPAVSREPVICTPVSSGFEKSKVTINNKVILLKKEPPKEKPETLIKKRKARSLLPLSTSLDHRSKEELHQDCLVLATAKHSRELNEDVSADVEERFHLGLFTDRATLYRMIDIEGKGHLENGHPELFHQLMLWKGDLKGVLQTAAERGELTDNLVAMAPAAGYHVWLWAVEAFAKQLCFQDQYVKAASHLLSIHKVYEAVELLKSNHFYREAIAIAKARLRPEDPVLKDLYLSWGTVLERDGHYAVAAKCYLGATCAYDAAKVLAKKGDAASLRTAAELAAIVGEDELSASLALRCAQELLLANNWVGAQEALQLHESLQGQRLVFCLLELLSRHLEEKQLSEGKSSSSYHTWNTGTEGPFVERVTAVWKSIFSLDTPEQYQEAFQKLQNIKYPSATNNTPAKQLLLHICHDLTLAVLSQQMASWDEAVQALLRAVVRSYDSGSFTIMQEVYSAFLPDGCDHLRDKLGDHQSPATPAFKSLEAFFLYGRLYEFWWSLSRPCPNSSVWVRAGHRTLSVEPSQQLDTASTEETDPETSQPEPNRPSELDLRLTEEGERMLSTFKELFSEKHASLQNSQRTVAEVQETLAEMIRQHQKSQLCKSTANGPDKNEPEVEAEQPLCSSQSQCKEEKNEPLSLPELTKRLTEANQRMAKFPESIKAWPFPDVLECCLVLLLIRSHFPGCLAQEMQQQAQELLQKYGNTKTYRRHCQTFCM
Sequence of UniProt P29083 (P29083 whole entry, looked up): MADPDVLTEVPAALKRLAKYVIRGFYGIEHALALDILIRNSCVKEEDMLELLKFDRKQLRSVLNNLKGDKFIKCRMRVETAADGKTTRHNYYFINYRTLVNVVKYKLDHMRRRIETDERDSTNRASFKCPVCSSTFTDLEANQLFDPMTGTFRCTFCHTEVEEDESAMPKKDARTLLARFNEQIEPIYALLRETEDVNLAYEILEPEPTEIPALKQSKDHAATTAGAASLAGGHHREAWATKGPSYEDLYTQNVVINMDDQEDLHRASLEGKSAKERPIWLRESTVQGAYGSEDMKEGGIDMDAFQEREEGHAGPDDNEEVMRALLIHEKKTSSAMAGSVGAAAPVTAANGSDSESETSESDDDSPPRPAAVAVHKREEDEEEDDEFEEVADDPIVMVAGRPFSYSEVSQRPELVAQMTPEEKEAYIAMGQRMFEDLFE
Sequence of UniProt P52657 (P52657 whole entry, looked up): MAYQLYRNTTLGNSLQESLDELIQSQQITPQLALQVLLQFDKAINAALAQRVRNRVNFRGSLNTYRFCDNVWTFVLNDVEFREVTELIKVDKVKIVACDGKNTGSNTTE
Sequence of UniProt P07910 (P07910 whole entry, looked up): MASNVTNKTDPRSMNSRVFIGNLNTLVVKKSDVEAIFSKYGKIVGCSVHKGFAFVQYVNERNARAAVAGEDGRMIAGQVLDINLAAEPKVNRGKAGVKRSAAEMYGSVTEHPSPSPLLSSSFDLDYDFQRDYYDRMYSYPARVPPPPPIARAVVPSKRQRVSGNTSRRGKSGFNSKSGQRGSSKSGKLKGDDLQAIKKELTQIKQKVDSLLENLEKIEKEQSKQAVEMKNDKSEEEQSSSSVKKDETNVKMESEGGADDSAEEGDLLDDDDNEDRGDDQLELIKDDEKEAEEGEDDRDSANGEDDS
Sequence of UniProt Q10472 (Q10472 whole entry, looked up): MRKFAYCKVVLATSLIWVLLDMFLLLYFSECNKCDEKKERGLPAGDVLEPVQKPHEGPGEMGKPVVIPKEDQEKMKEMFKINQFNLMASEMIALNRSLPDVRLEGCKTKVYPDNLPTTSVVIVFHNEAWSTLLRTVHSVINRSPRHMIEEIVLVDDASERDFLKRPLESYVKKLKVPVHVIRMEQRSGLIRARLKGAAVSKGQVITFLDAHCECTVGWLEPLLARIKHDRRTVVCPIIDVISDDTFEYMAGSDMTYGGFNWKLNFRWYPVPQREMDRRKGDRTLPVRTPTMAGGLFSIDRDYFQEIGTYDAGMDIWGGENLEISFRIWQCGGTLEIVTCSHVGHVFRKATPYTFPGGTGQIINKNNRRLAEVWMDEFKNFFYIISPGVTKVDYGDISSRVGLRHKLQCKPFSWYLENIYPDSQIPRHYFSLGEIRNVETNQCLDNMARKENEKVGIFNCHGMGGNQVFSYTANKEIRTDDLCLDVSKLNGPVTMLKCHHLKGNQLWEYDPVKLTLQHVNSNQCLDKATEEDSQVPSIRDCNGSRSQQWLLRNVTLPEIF
Sequence of UniProt P09105 (P09105 whole entry, looked up): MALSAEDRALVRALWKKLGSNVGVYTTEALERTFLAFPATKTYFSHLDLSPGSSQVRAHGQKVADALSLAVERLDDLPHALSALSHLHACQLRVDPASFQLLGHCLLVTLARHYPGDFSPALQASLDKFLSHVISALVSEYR
Sequence of UniProt O15347 (O15347 whole entry, looked up): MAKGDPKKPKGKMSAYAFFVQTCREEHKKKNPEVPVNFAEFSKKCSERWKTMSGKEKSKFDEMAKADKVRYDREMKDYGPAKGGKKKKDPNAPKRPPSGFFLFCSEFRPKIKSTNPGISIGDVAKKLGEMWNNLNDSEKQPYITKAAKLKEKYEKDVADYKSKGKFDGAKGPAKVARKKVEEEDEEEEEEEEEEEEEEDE

Compound in this experiment: CC1=C(C=C(C=C1)NC(=O)C2=CC(=CC=C2)C(C)(C)C#N)NC3=CC4=C(C=C3)N=CN(C4=O)C
The experiment in a line: log2 fold change, soluble protein after heating vs DMSO (PISA); higher = thermal stabilisation; K562 cells, 10 uM, 30 min; active = over 0.2 and 3.5 SD of the protein, either way, in both replicates (recomputed). Summed up:
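K562 cells at 2×10^6 cells/mL were treated for 30 min with 10 μM compound, and aliquots were heated for 3 min over 48°C-58°C before pooling. Extraction used PBS with 0.5% NP-40 at 4°C, and soluble protein was the supernatant after 21,000xg for 90 min, measured by TMTpro 16plex LC-MS/MS with channel sums equalised. Thermal stability values, relative to control samples and from duplicates, are log2 fold changes.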
On to GNB2 (UniProt P62879), for which the log2 fold change was 0.11 (inactive).

In the case of GTF2B (UniProt Q00403), the log2 fold change is -0.018 (inactive).

For the target GTF2E1 (UniProt P29083), the log2 fold change was -0.005 (inactive).

With GPX4 (UniProt P36969), the log2 fold change is -0.005 (inactive).

As for HMGB3 (UniProt O15347), the log2 fold change was -0.012 (inactive).

Turning to GAPVD1 isoform 6 (UniProt Q14C86), the log2 fold change is 0.004 (inactive).

Turning to FNTB (UniProt P49356), the log2 fold change is 0.032 (inactive).

For FKBP4 (UniProt Q02790), the log2 fold change is 0.032 (inactive).

Regarding IFRD1 (UniProt O00458), the log2 fold change is 0.123 (inactive).

Take IFT80 isoform 3 (UniProt Q9P2H3): the log2 fold change is -0.023 (inactive).

On to IFI30 (UniProt P13284), for which the log2 fold change is -0.043 (inactive).

As for GALNT1 (UniProt Q10472), the log2 fold change was -0.004 (inactive).

Turning to FUBP3 (UniProt Q96I24), the log2 fold change was 0.021 (inactive).

On to ICMT (UniProt O60725), for which the log2 fold change is -0.048 (inactive).

As for GCC2 (UniProt Q8IWJ2), the log2 fold change is -0.004 (inactive).

Regarding HIC2 (UniProt Q96JB3), the log2 fold change was 0.039 (inactive).

As to HRC (UniProt P23327), the log2 fold change was -0.199 (inactive).

As to HSD17B12 (UniProt Q53GQ0), the log2 fold change was 0.094 (inactive).

Consider HMGCR isoform 3 (UniProt P04035), for which the log2 fold change was 0.131 (inactive).

Consider GOLPH3 (UniProt Q9H4A6), for which the log2 fold change was 0.074 (inactive).

In the case of GEMIN5 (UniProt Q8TEQ6), the log2 fold change is 0.035 (inactive).

FUCA2 (UniProt Q9BTY2): the log2 fold change is 0.015 (inactive).

On to HNRNPH1 (UniProt P31943), for which the log2 fold change was 0.077 (inactive).

In the case of GNPAT (UniProt O15228), the log2 fold change was -0.03 (inactive).

On to GOPC (UniProt Q9HD26), for which the log2 fold change was 0.207 (inactive).

For the target HPCAL1 (UniProt P37235), the log2 fold change was -0.022 (inactive).

As for GTF2A2 (UniProt P52657), the log2 fold change is 0.009 (inactive).

GSK3A (UniProt P49840): the log2 fold change was -0.025 (inactive).

Regarding HBQ1 (UniProt P09105), the log2 fold change is 0.053 (inactive).

HOOK3 (UniProt Q86VS8): the log2 fold change was -0.024 (inactive).

Turning to HEXA (UniProt P06865), the log2 fold change is -0.046 (inactive).

Regarding GGA2 (UniProt Q9UJY4), the log2 fold change was -0.015 (inactive).

Turning to HNRNPC isoform 2 (UniProt P07910), the log2 fold change was 0.276 (inactive).

Turning to H2AFX (UniProt P16104), the log2 fold change was -0.088 (inactive).

As for HDDC2 (UniProt Q7Z4H3), the log2 fold change was 0.009 (inactive).
